Results published in PubChem BioAssay AID720697 (Broad Institute, 2013).
Results with a measured potency or affinity are listed apart. Results filed as inconclusive are left out. Unmarked numbers belong to inactive results. The source made the active and inactive calls.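 The calls were made as follows: active = signal loss with fitted half-maximal concentration at or below twice the top valid tested dose in every test run; inconclusive = runs disagree, flat 30 to 70% signal loss, or poor fit; inactive = all runs flat, opposite direction, or potency beyond limit.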

Assay: general mammalian cell viability loss – inhibitor set, cherry-pick, set 2, cytotoxicity control for miR-122 modulator project, dose response (AID 720697);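 also: 0% = median of neutral control wells and -100% = MG132 positive control wells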
Settings: HEK293T viability, CellTiter-Glo luminescence, 48 h; series mostly up to 26 µM

SMILES | outcome | activity change, negative = cytotoxicity
CC(=O)N1[C@@H](CO)[C@@H](c2ccccc2)[C@@H]1CNC(=O)CN1CCOCC1 | inactive | 
COc1cc(C(=O)Nc2ccc(S(=O)(=O)N3CCCCC3C)cc2)cc(OC)c1OC (stereo not drawn) | inactive | 
CCC(=O)N(C)C[C@@H]1[C@H](c2ccc(-c3ccccc3F)cc2)[C@H](CO)N1C(C)=O | inactive | 
COc1ccc(S(=O)(=O)Nc2ccc3c(c2)CC(=O)N([C@@H](C)CO)C[C@@H](C)[C@H](CN(C)Cc2ccc(C(F)(F)F)cc2)O3)cc1 | inactive | 
Cc1cc(C(=O)Nc2ccc3c(c2)C(=O)N(C)[C@H]2CC[C@H](CC(=O)N[C@H](C)c4ccccc4)O[C@H]2CO3)no1 | inactive | 
Fc1ccccc1-c1nc(-c2ccncc2)no1 |  | -1.62% [at 6 µM]
CN1C(=O)c2cc(NC(=O)c3cccc(F)c3)ccc2OC[C@H]2O[C@@H](CC(=O)NC3CCC3)CC[C@H]21 | inactive | 
CN1C(=O)c2cc(NS(=O)(=O)c3ccc(Cl)cc3)ccc2OC[C@@H]2O[C@H](CC(=O)N3CCc4ccccc4C3)CC[C@H]21 | inactive | 
CCCC#Cc1ccc2c(c1)O[C@H](CN(C)C(=O)COC)[C@H](C)CN([C@@H](C)CO)S2(=O)=O | inactive | 
COc1cccc(-c2nn(-c3ccccc3)cc2CO)c1 | inactive | 
O=C(NC[C@H]1[C@H](c2ccccc2)[C@H](CO)N1CC1CCCC1)c1ccncc1 | inactive | 
Cc1cc(C)c2c(c1)/C(=C/C(=O)c1ccc(Br)s1)C(=O)N2 | inactive | 
CCCNC(=O)N1[C@H](CNC(C)=O)[C@H](c2ccc(C3=CCCC3)cc2)[C@@H]1CO | inactive | 
